Measured values reported in PubChem BioAssay (NCATS).
Results filed as inconclusive are left out. Active and inactive are the calls of the source. The call rests on the fitted dose curve; in most records, active means well fitted curve in the direction sought with a large enough effect; inconclusive means small, poorly fitted or top-dose-only effect, or another doubt; inactive means no such curve, though single readings can be large; an effect the other way counts as inactive or inconclusive.

Experiments:
MKL-2 = test: qHTS assay to identify novel small-molecules to repurpose for Merkel cell carcinoma treatment (AID 1296009); conditions: MCC and control cell lines, CellTiter-Glo viability, 72 h; series mostly up to 46 µM; further: nearly all actives have a fitted effect of over 60% in size
Outline: (§1)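 Luminescence from CellTiter-Glo, read 10 min after addition at room temperature, reported viability following a 72 hr, 37 degree celsius treatment with NPC or MIPE compounds in titration; values normalized to plate controls.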

UISO = test: as above; conditions: MCC and control cell lines, CellTiter-Glo viability, 72 h; series mostly up to 46 µM
Outline: as §1

WaGa = test: as above; conditions: MCC and control cell lines, CellTiter-Glo viability, 72 h; series mostly up to 46 µM
Outline: as §1

C33A = test: Primary qHTS to identify gynecologic anti-cancer compounds using libraries of approved drugs and bioactive compounds (AID 1345084); conditions: Gynecologic cancer cell panel viability, ATPlite luminescence, 48 h; series mostly up to 57.5 µM; further: nearly all actives have a fitted effect of over 55% in size
Outline: (§2)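 ATP-based viability (ATPlite), 1,000 cells/well, 16 h pre-incubation, 48 h compound at 37 C, 5% CO2, 15 min RT before read.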

CAOV3 = test: as above; conditions: Gynecologic cancer cell panel viability, ATPlite luminescence, 48 h; series mostly up to 57.5 µM
Outline: as §2

Es-2 = test: as above; conditions: Gynecologic cancer cell panel viability, ATPlite luminescence, 48 h; series mostly up to 57.5 µM
Outline: as §2

HeLa = test: as above; conditions: Gynecologic cancer cell panel viability, ATPlite luminescence, 48 h; series mostly up to 57.5 µM
Outline: as §2

Hek293T = test: as above; conditions: Gynecologic cancer cell panel viability, ATPlite luminescence, 48 h, control line for the selectivity index; series mostly up to 57.5 µM
Outline: as §2

JEG-3 = test: as above; conditions: Gynecologic cancer cell panel viability, ATPlite luminescence, 48 h; series mostly up to 57.5 µM
Outline: as §2

OV90 = test: as above; conditions: Gynecologic cancer cell panel viability, ATPlite luminescence, 48 h; series mostly up to 57.5 µM
Outline: as §2

PA-1 = test: as above; conditions: Gynecologic cancer cell panel viability, ATPlite luminescence, 48 h; series mostly up to 57.5 µM
Outline: as §2

SKOV3 = test: as above; conditions: Gynecologic cancer cell panel viability, ATPlite luminescence, 48 h; series mostly up to 57.5 µM
Outline: as §2

Tov-21-G = test: as above; conditions: Gynecologic cancer cell panel viability, ATPlite luminescence, 48 h; series mostly up to 57.5 µM
Outline: as §2

Tov112D = test: as above; conditions: Gynecologic cancer cell panel viability, ATPlite luminescence, 48 h; series mostly up to 57.5 µM
Outline: as §2

[1] = Drug repurposing screens with cells derived from glioblastoma tumor samples (AID 1345199); conditions: GBM patient neurospheres viability, ATP luminescence, 48 h; further: nearly all actives have a fitted effect of over 40% in size
Outline: (§3)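 Primary testing used CD133+ neurospheres from four GBM patients, seven concentrations, 48 h exposure and ATP-based viability; confirmation added three slower-growing patient lines.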

astro = test: as above; conditions: viability, ATP luminescence, 48 h; series mostly up to 45.9 µM
Outline: as §3

CASKI = test: Primary qHTS to identify gynecologic anti-cancer compounds using libraries of approved drugs and bioactive compounds (AID 1345084); conditions: Gynecologic cancer cell panel viability, ATPlite luminescence, 48 h; series mostly up to 57.5 µM; further: nearly all actives have a fitted effect of over 55% in size
Outline: as §2

[2] = at 45.9 µM (top of the series), tumour line B
[3] = at 45.9 µM (top of the series), tumour line D
[4] = at 46 µM (top of the series), tumour line A
On the % scale 0 is the no-effect control and ±100 the full control effect; potency means the concentration at half of the fitted maximal effect.

O=C(CCCN1CCC(n2c(=O)[nH]c3ccccc32)CC1)c1ccc(F)cc1
active: Potency ([1]; tumour line A) 5.62 µM
inactive: Potency (MKL-2) | Potency (UISO) | Potency (WaGa) | Potency (C33A) | Potency (CAOV3) | Potency (Es-2) | Potency (HeLa) | Potency (Hek293T) | Potency (JEG-3) | Potency (OV90) | Potency (PA-1) | Potency (SKOV3) | Potency (Tov-21-G) | Potency (Tov112D) | activity, negative = cell killing ([1]; at 21.2 µM (top of the series), tumour line B) -8.66% | Potency (astro)

CN(C)C(=S)SSC(=S)N(C)C
inactive: Potency (CASKI) | Potency (HeLa)
active: Potency (MKL-2) 0.596 µM | Potency (UISO) 0.211 µM | Potency (WaGa) 0.668 µM | Potency (C33A) 1.26 µM | Potency (CAOV3) 11.2 µM | Potency (SKOV3) 1.58 µM | Potency (Tov112D) 12.6 µM | Potency ([1]; tumour line A) 35.5 µM | Potency ([1]; tumour line B) 35.5 µM

CCCC(C)C1(CC)C(=O)N=C(S)NC1=O (configuration not stated)
inactive: Potency (MKL-2) | Potency (UISO) | Potency (WaGa) | Potency (C33A) | Potency (CAOV3) | Potency (CASKI) | Potency (Es-2) | Potency (HeLa) | Potency (Hek293T) | Potency (JEG-3) | Potency (PA-1) | Potency (Tov-21-G) | Potency (Tov112D) | activity, negative = cell killing [1, 2] -11.2% | activity, negative = cell killing [1, 3] -14.3% | activity, negative = cell killing [1, 4] -28.3% | Potency (astro)

CC(C)NCC(O)c1ccc(N)c(C#N)c1 (configuration not stated)
inactive: Potency (MKL-2) | Potency (UISO) | Potency (WaGa) | Potency (C33A) | Potency (CAOV3) | Potency (CASKI) | Potency (Es-2) | Potency (HeLa) | Potency (Hek293T) | Potency (JEG-3) | Potency (OV90) | Potency (PA-1) | Potency (SKOV3) | Potency (Tov-21-G) | Potency (Tov112D) | activity, negative = cell killing [1, 2] -10.3% | activity, negative = cell killing [1, 3] -5.78% | activity, negative = cell killing [1, 4] -34.1% | Potency (astro)

CC(C(O)c1ccccc1)N(C)C/C=C/c1ccccc1 (configuration not stated)
inactive: Potency (MKL-2) | Potency (UISO) | Potency (WaGa) | Potency (C33A) | Potency (CAOV3) | Potency (CASKI) | Potency (Es-2) | Potency (HeLa) | Potency (Hek293T) | Potency (JEG-3) | Potency (PA-1) | Potency (SKOV3) | Potency (Tov-21-G) | Potency (Tov112D)

CCC1(c2ccccc2)CCC(=O)NC1=O (configuration not stated)
inactive: Potency (MKL-2) | Potency (UISO) | Potency (WaGa) | Potency (C33A) | Potency (CASKI) | Potency (Es-2) | Potency (HeLa) | Potency (Hek293T) | Potency (JEG-3) | Potency (OV90) | Potency (PA-1) | Potency (SKOV3) | Potency (Tov-21-G) | Potency (Tov112D) | activity, negative = cell killing [1, 2] -10.4% | activity, negative = cell killing [1, 3] -10.3% | activity, negative = cell killing [1, 4] -28.9% | Potency (astro)

Cc1nnc2n1-c1sc(CCc3ccc(CC(C)C)cc3)cc1C(c1ccccc1Cl)=NC2C (configuration not stated)
inactive: Potency (CASKI) | Potency (JEG-3) | Potency (Tov112D)
active: Potency (MKL-2) 11.9 µM | Potency (UISO) 16.8 µM | Potency (astro) 35.5 µM

CC1N=C(N)OC1c1ccccc1 (configuration not stated)
active: Potency ([1]; tumour line A) 50.1 µM
inactive: Potency (MKL-2) | Potency (UISO) | Potency (C33A) | Potency (CASKI) | Potency (Es-2) | Potency (HeLa) | Potency (Hek293T) | Potency (JEG-3) | Potency (PA-1) | Potency (Tov-21-G) | Potency (Tov112D) | activity, negative = cell killing ([1]; at 91.6 µM (top of the series), tumour line B) -8.97% | activity, negative = cell killing ([1]; at 91.6 µM (top of the series), tumour line D) -16.1% | Potency (astro)
